# Earlier results, collected in PubChem BioAssay AID977611.
# Out of some 3,900 compounds screened, about 3,900 (100%) were called active. No cut-off is given here; in the data, nearly all actives have Kd up to about 4200 µM. So high a share suggests a set chosen from earlier hits. This is one part of the list. Numbered stars: 1 amine (or outer) side, 2 acyl side, 3 side chain; on linkers, the order of the positions; unused ones are H or OH. *1 amine or outer side, *2 acyl side, *3 side chain or, on linkers, in order; H or OH if unused. Where a SMILES comes first, the peptide text is derived from it. Non-standard residues stand in square brackets, D forms with d. Square brackets hold non-standard residues; d marks the D form. Residues, ends and D or L forms follow the SMILES beside them. Peptide text beside a SMILES is read from it. [ ]: non-standard residue; d: D form. X3 = CCCCCC[C@](C)(N[C@@H](O)CN)[C@H](O)N([C@@H](CC(C)C)C(=O)[*:2])[*:1]; X1 = CCCC[C@@](C)(N[*:1])C(=O)[*:2]; Orn(CH(NH2)2) = NC(N)NCCC[C@H](N)C(=O)O; X4 = CCCCCC[C@](C)(N[*:1])C(=O)[*:2]; X2 = CCCC[C@](C)(N[*:1])C(=O)[*:2]
# Test: PubChem AID 977611
# Conditions: PDB protein-ligand complexes, literature Kd
compound,measurement,setting,value
Nc1nc(-c2ccc(C(F)(F)F)cc2)cc(N2CCOCC2)n1,Kd,"protein: Acetylcholine-binding protein AChBP, PDB entry 4qab",0.0002 µM (active)
CC1CCN(c2cc(-c3ccc(C(F)(F)F)cc3)nc(N)n2)CC1,Kd,"protein: Acetylcholine-binding protein AChBP, PDB entry 4qac",0.0004 µM (active)
CCCCCC[C@](C)(NC(=O)[C@H](CC(=O)O)NC(=O)[C@H](CC(C)C)N[C@@H](O)[C@](C)(CCCCCC)N[C@@H](O)CN)C(=O)N[C@@H](CC(C)C)C(=O)N[C@@H](CC(=O)O)C(=O)N[C@@H](CC(C)C)C(=O)N[C@@H](C)C(=O)N[C@@H](CO)C(=O)O (H-[X3]D[X4]LDLAS-OH),Kd,"protein: 14-3-3 protein zeta/delta, PDB entry 4n84",0.51 µM (active)
CCCC[C@@](C)(NC(=O)CNC(=O)[C@@H](N)CCC(N)=O)C(=O)N[C@@H](CC(C)C)C(=O)N[C@@H](CC(=O)O)C(=O)N[C@@](C)(CCCC)C(=O)N[C@@H](CC(C)C)C(=O)N[C@@H](CC(=O)O)C(=O)N[C@@H](CC(C)C)C(=O)N[C@@H](C)C(=O)N[C@@H](CO)C(=O)O (H-QG[X1]LD[X2]LDLAS-OH),Kd,"protein: 14-3-3 protein zeta/delta, PDB entry 4n7y",0.55 µM (active)
c1ccc([C@@H]2Nc3ccccc3-c3nc4ccccc4n32)nc1,Kd,"protein: Retinal rod rhodopsin-sensitive cGMP 3',5'-cyclic phosphodiesterase subunit delta, PDB entry 4jv8",1.42 µM (active)
Cc1cc2nc3c(=O)[nH]c(=O)nc-3n(C[C@H](O)[C@H](O)[C@H](O)CO)c2cc1C,Kd,"protein: putative protease fromBacteroides thetaiotaomicron (ppBat), PDB entry 4d1y",0.074 µM (active)
O=C1N[C@@H](c2cccnc2)c2c(-c3ccccc3)n[nH]c21,Kd,"protein: Gag protein, PDB entry 4j93",20 µM (active)
O=C(O)CCc1ccc2c(c1)OCO2,Kd,"protein: INTEGRASE, PDB entry 4ahr",6500 µM (active)
same,Kd,"protein: Pantothenate synthetase (T2A, E77G mutation), PDB entry 4ef6",1200 µM (active)
O=C(O)c1ccc2c(c1)OCO2,Kd,"protein: Pantothenate synthetase (T2A, E77G mutation), PDB entry 4ddk",5100 µM (active)
O=C1NC(=[N+]2CCCC2)Cc2ccccc21,Kd,"protein: Caspase-6, PDB entry 4n7m",3.4 µM (active)
O=C(Nc1ccc(OC(F)(F)F)cc1)N(Cc1cccc(-c2nccs2)c1)C1CC1,Kd,"protein: High affinity nerve growth factor receptor TrkA, PDB entry 4pmp",0.4 µM (active)
CCc1c(C(=O)Nc2cc(S(=O)(=O)N(CC)CC)ccc2O)[nH]c(C)c1C(C)=O,Kd,"protein: Bromodomain-containing protein 4, BRD4(1), PDB entry 4lyw",237 µM (active)
CCc1c(C(=O)NC)[nH]c(C)c1C(C)=O,Kd,"protein: Bromodomain-containing protein 4, BRD4(1), PDB entry 4lzs",16 µM (active)
CC[C@H](C)[C@H](NC(=O)[C@H](C)NC(=O)[C@@H]1CCCN1C(=O)[C@@H](NC(=O)[C@@H](N)CC(=O)O)[C@@H](C)CC)C(=O)N[C@@H](Cc1ccc(O)cc1)C(=O)N[C@@H](CCCNC(N)N)C(=O)N[C@@H](Cc1ccc(O)cc1)C(=O)NCC(=O)N[C@@H](CC(C)C)C(=O)N[C@@H](CCC(=O)O)C(=O)NCC(=O)N[C@@H](CC(C)C)C(=O)N[C@@H](CC(C)C)C(=O)O (H-DIPAIY[Orn(CH(NH2)2)]YGLEGLL-OH),Kd,"protein: CELL DIVISION PROTEIN FTSA, PUTATIVE, PDB entry 4a2a",45 µM (active)
CC(C)C[C@H](NC(=O)[C@@H](NC(=O)[C@H](C)NC(=O)[C@H](Cc1ccc(O)cc1)NC(=O)[C@H](C)NC(=O)[C@@H]1CCCN1C(=O)[C@@H]1CCCN1C(=O)[C@@H]1CCCN1C(=O)[C@H](C)NC(=O)[C@@H](N)[C@@H](C)O)[C@@H](C)O)C(=O)NCC(=O)O (H-TAPPPAYATLG-OH),Kd,"protein: E3 ubiquitin-protein ligase NEDD4, PDB entry 2m3o",5 µM (active)
CC(C)C[C@H](NC(=O)[C@H](CCC(N)=O)NC(=O)CNC(=O)[C@H](CCC(N)=O)NC(=O)[C@@H]1CCCN1C(=O)[C@H](CC(C)C)NC(=O)[C@@H]1CCCN1C(=O)[C@H](CCC(=O)O)NC(=O)[C@@H]1CCCN1C(=O)[C@@H](N)CC(C)C)C(=O)N[C@H](C(=O)N[C@@H](C)C(=O)N[C@@H](Cc1ccc(O)cc1)C(=O)O)[C@@H](C)O,Kd,"protein: HLA class I histocompatibility antigen(HLA-B*3501), PDB entry 1zhk",35.2 µM (active)
same,Kd,"protein: HLA class I histocompatibility antigen(HLA-B*3508), PDB entry 1zhl",9.9 µM (active)
CC[C@H](C)[C@H](NC(=O)[C@H](CCC(=O)O)NC(=O)[C@@H](NC(=O)[C@H](CC(=O)O)NC(=O)CNC(=O)[C@H](Cc1ccc(O[P+](O)(O)O)cc1)NC(=O)[C@H](CC(=O)O)NC(=O)[C@H](CCC(=O)O)NC(=O)[C@@H]1CCCN1C(=O)[C@H](Cc1ccc(O)cc1)NC(=O)[C@@H]1CCCN1C(=O)[C@H](CC(N)=O)NC(=O)[C@@H](N)Cc1ccc(O)cc1)[C@@H](C)CC)C(=O)NCC(=O)O (H-YNPYPED[X1]GDIEIG-OH),Kd,"protein: insulin receptor subunit beta, PDB entry 3bu6",1.3 µM (active)
H-DDDEDGYNPYTL-OH,Kd,"protein: CTD interacting domain of Protein NRD1, PDB entry 2mow",1.09 µM (active)
H-QAQGPPYPTYPGY-OH,Kd,"protein: ESCRT and ALIX binding region (EABR), PDB entry 3e1r",1.5 µM (active)
